This is a sample that favours compounds with a hit; in the whole collection about 3.9% have one here.
Bead autofluor = compound fluorescence in toxin protease inhibitor counterscreen | compound autofluorescence counterscreen, microsphere flow cytometry; active compounds read high | fluorescence intensity (concentration not given with the values) | hit rate 3.1% among 360,000 | AID 624483; in the data active means fluorescence intensity above about 16000; inconclusive means no clear call, values can overlap the other calls
BoNT F protease = blocks Botulinum neurotoxin F light chain protease; hit rate 0.22% among 360,000; Multiplex microsphere protease cleavage assay, flow cytometry; inhibition, % at 10 µM; in the data active means inhibition above about 35%, passing the limit was not always enough; inconclusive means no clear call, values can overlap the other calls
SARS 3CLpro inh = SARS-CoV 3CLpro protease inhibition | P0C6X7 | recombinant SARS-CoV 3CLpro, quenched FRET peptide cleavage | inhibition, % at 6 µM | hit rate 0.14% among 290,000; in the data active means inhibition above about 12%
BoNT-A LC inh2 = BoNT A light chain protease inhibition. multiplex microsphere protease substrate cleavage, flow cytometry. inhibition, % at 10 µM. hit rate 0.17% among 360,000
Anthrax LF inh2 = blocks Bacillus anthracis lethal factor protease. inhibition, % at 10 µM. AID 588501. hit rate 0.12% among 360,000. multiplex microsphere protease cleavage assay, LF
Target sequence (P15917 whole entry, looked up): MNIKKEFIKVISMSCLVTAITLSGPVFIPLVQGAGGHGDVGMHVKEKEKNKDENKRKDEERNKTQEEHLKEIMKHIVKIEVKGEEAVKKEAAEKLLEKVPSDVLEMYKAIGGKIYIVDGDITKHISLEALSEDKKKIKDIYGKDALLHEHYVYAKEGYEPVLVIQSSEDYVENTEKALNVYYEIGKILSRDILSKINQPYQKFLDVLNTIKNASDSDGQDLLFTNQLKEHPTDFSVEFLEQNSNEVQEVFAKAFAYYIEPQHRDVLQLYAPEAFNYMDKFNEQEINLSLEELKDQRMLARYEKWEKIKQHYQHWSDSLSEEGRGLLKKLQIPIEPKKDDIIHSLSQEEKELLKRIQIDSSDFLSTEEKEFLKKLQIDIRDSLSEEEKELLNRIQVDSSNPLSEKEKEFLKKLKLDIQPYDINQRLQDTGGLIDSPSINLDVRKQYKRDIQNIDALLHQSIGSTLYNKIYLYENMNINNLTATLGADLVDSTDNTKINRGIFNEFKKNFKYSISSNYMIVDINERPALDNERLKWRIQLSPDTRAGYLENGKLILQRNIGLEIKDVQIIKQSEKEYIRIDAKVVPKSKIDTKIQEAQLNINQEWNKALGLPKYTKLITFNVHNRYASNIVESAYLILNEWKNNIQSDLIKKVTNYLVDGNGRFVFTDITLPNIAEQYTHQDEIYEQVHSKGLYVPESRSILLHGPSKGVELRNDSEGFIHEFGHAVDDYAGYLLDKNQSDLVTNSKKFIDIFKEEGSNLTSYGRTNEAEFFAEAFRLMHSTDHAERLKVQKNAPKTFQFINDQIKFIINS
CCHF vOTU inh = blocks the CCHF virus ovarian tumor domain protease | AID 651958 | hit rate 0.55% among 370,000 | CCHFV vOTU protease, Pep-AMC fluorescence | inhibition, % at 11.5 µM; in the data active means inhibition above about 30%
Of the large screens only hits and unclear results are named; the others gave an inactive call. Unless noted, no stated cut-off is given here; in the data, active means inhibition above about 30%; inconclusive means no clear call, values can overlap the other calls; inactive means below that.

COC(=O)[C@]12C[C@H](CC(=O)N3CCN(C(=O)c4ccco4)CC3)C(=O)N(CCc3ccc(OC)c(OC)c3)C1=C[C@H](C(C)C)O[C@@H]2C1CC1	none (no result: Bead autofluor, BoNT F protease, SARS 3CLpro inh, BoNT-A LC inh2, Anthrax LF inh2)
CN(C(=O)COC(=O)COc1ccccc1F)C1CCS(=O)(=O)C1 (stereo unspecified)	BoNT F protease 38
COC(=O)[C@H](C(C)C)N1CCc2nnn(CC3CCCCC3)c2-c2ccccc2S1(=O)=O	none (no result: Bead autofluor, BoNT F protease, SARS 3CLpro inh, BoNT-A LC inh2, Anthrax LF inh2)
O=C(c1ccccc1)c1c[nH]c(C(=O)NCCCN2CCOCC2)c1	Bead autofluor 22011, BoNT-A LC inh2 inconclusive
COc1ccc(-c2ccc(S(=O)(=O)N3CCCC3)cc2)cc1	none
CCc1ccc(N2CSC3=C(C#N)C(c4cccs4)CC(=O)N3C2)cc1 (stereo unspecified)	Bead autofluor 25679 (no result: CCHF vOTU inh)
Cc1ccc(-n2c(SCC(=O)Nc3cccc4ccccc34)nnc2-c2ccccc2)cc1	none (no result: Bead autofluor, BoNT F protease, SARS 3CLpro inh, BoNT-A LC inh2, Anthrax LF inh2)
Cn1cccc1C(=O)N1CCN(S(=O)(=O)c2cccs2)CC1	none (no result: Bead autofluor, BoNT F protease, SARS 3CLpro inh, BoNT-A LC inh2, Anthrax LF inh2)
COc1ccc2nc(NC(=O)c3ccoc3C)sc2c1	Bead autofluor 21922
CCCOc1ccccc1N1C(=O)CC(N2CCOCC2)C1=O (stereo unspecified)	Bead autofluor 23760
O=C(OCc1ccccc1)C1CCCN1C(=O)c1cccs1 (stereo unspecified)	none
CCn1nc(C)c(/C=N/NC(=O)c2nc3nc(C)cc(C)n3n2)c1C	BoNT F protease inconclusive, Anthrax LF inh2 34
CC1CCN(CC(=O)N2c3ccccc3CCc3ccccc32)CC1	Bead autofluor 16766
COc1ccc(CCN2C(=O)CC(Sc3ncccc3C(=O)O)C2=O)cc1OC (stereo unspecified)	Bead autofluor 23415
CCOc1ccc(C2C(C#N)=C(N)SC(N)=C2C#N)c(OCC)c1	Bead autofluor 22485, BoNT F protease inconclusive, BoNT-A LC inh2 44.2
CCOc1ccc(NC(=O)N2CCC(c3ccc(C)cc3)C2)cc1 (stereo unspecified)	Bead autofluor 22970
CCn1c2ccccc2c2cc(NC(=O)c3coc(=O)c(Br)c3)ccc21	none (no result: Bead autofluor, BoNT F protease, BoNT-A LC inh2, Anthrax LF inh2)
CCOC(=O)N1CCN(Cc2nc(-c3cccc(C)c3)no2)CC1	Bead autofluor 22782
CCC(NC(=O)c1ccc2c(c1)c(C)c(C)n2Cc1ccc(-c2ccccc2C#N)cc1)c1ccccc1 (stereo unspecified)	none (no result: Bead autofluor, BoNT F protease, SARS 3CLpro inh, BoNT-A LC inh2, Anthrax LF inh2)
CC(C)Nc1nc(NC(C)C)nc(Oc2ccc(=O)n(C)n2)n1	none
COC(=O)c1cc(OC)c(OC)cc1NC(=O)c1c(-c2ccccc2Cl)noc1C	Bead autofluor 21663
COC(=O)C1CN(C2CC2)CCS(=O)(=O)N1Cc1cn(Cc2ccc(Cl)cc2)nn1 (stereo unspecified)	none (no result: Bead autofluor, BoNT F protease, SARS 3CLpro inh, BoNT-A LC inh2, Anthrax LF inh2)
OC(c1ccccc1)(c1ccccc1)C1CCN(CCCNc2ccccc2Br)CC1	none (no result: Bead autofluor, BoNT F protease, SARS 3CLpro inh, BoNT-A LC inh2, Anthrax LF inh2)
CN1C(=O)[C@@]2(O[C@H]3C=CC=CN3C3=C2C(=O)CCC3)c2cc([N+](=O)[O-])ccc21	none (no result: Bead autofluor, BoNT F protease, SARS 3CLpro inh, BoNT-A LC inh2, Anthrax LF inh2)
O=C(Cn1nc(-c2ccccc2)ccc1=O)NCC1CCCO1 (stereo unspecified)	Bead autofluor 23626
N#CCC[C@H]1CC[C@]2(CCCN(C(=O)C3CCCCC3)C2)O1	none (no result: Bead autofluor, BoNT F protease, SARS 3CLpro inh, BoNT-A LC inh2, Anthrax LF inh2)
COCCCN(C(C)=O)c1nc(-c2ccc(OC)cc2)cs1	Bead autofluor 21678
Cc1cccc(N(C)S(=O)(=O)c2ccc3[nH]c(=O)c(=O)[nH]c3c2)c1	Bead autofluor 16965, BoNT-A LC inh2 inconclusive
CC(C)(C)c1ccc(-c2n[nH]c(=S)n2C2CCCC2)cc1	Bead autofluor 22762, BoNT-A LC inh2 inconclusive
Cc1ccc(C)c(NC(=S)N2CCC(N(C)CC3CCCO3)CC2)c1 (stereo unspecified)	none
COc1ccc(/C=C2\Oc3ccccc3C2=O)cc1	none (no result: SARS 3CLpro inh)
Cc1nnsc1C(=O)Nc1cccc(Cl)c1Cl	none
O=C(Nc1ccon1)c1cc2c(s1)CCCCCC2	Bead autofluor 16721, BoNT-A LC inh2 inconclusive
Cc1ccc(CNC(=O)c2cc(=O)c3ccccc3o2)cc1	none
Cc1cc(C)n2nc(SC(C)C(=O)N3CCC4(CC3)OCCO4)nc2n1 (stereo unspecified)	Bead autofluor 24597, BoNT-A LC inh2 inconclusive
OCCN1CCN(C(=S)c2ccc(Br)cc2)CC1	Bead autofluor 21663, BoNT-A LC inh2 inconclusive
C=CCN1C(=O)[C@@H](CC(=O)N2CCOCC2)[C@]2(C(=O)OCC)CCCCC/C=C/12	none (no result: Bead autofluor, BoNT F protease, SARS 3CLpro inh, BoNT-A LC inh2, Anthrax LF inh2)
Cc1ccc(C)c(N2CCN(C(=O)c3ccc4c(c3)c(C)c(C)n4C)CC2)c1	none
C=CCn1c(SCC(=O)Nc2ccccc2-c2ccccc2)nnc1-c1ccc(Cl)cc1	none (no result: Bead autofluor, BoNT F protease, SARS 3CLpro inh, BoNT-A LC inh2, Anthrax LF inh2)
O=C(NC(Cc1ccc(F)cc1)C(=O)O)c1ccccc1 (stereo unspecified)	none
CC1CCCN(c2oc(-c3cccc4ccccc34)nc2C#N)C1 (stereo unspecified)	Bead autofluor 17536
CCCSc1nnc(C(C)C)n1N	Bead autofluor 22250, BoNT-A LC inh2 inconclusive
COC(=O)Cc1nnn2c1[C@H](C)[C@@H](OC)c1ccccc1-2	none (no result: Bead autofluor, BoNT F protease, SARS 3CLpro inh, BoNT-A LC inh2, Anthrax LF inh2)
CCOC(=O)N1CCN(C(=O)COc2ccc(S(=O)(=O)NCC(C)C)cc2C)CC1	Bead autofluor 21204

Assay outcomes: PubChem BioAssay, several laboratories
